# KCNK3 block = human KCNK3 channel inhibition, primary screen | B-score at 10 µM | CHO-KCNK3 thallium flux, FluxOR fluorescence; active compounds read low | actives 0.84% (n = 340,000);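 active = B-score under library mean minus 4 SD, starting fluorescence ratio at most library mean plus 5 SD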;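 note: more negative B-score means stronger inhibition of thallium flux through KCNK3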
# Kir21 inh = blocks the mouse Kir2.1 inward-rectifier potassium channel; P35561; HEK293-Kir2.1, FluxOR thallium flux fluorescence; active compounds read low; B-score at 10 µM; actives 0.85% (n = 310,000); AID 1672;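 active = fluorescence ratio B-score at or below minus 3 SD of library scores, with starting-brightness B-score within 2 SD, cut at about -4.2 in these data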;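 note: channel flux triggered by added potassium and thallium sulfate stimulus; B-score of peak minus minimum fluorescence over baseline after thallium stimulus; more negative B-score means stronger Kir2.1 block with less thallium influx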
# TMEM16A inh = blocks the mouse calcium-activated chloride channel TMEM16A; Q8BHY3; HEK293 TMEM16A/YFP iodide influx fluorescence, ionomycin; normalized B-score (activity score, 25-100; higher = stronger inhibition) at 10 µM; actives 1.2% (n = 310,000); AID 588511;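 active = ratio plate-corrected score three or more library SD toward inhibition, starting fluorescence score within five deviations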;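 note: score derived from kinetic fluorescence span divided by baseline fluorescence per well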
# Target sequence (Q8BHY3 whole entry, looked up): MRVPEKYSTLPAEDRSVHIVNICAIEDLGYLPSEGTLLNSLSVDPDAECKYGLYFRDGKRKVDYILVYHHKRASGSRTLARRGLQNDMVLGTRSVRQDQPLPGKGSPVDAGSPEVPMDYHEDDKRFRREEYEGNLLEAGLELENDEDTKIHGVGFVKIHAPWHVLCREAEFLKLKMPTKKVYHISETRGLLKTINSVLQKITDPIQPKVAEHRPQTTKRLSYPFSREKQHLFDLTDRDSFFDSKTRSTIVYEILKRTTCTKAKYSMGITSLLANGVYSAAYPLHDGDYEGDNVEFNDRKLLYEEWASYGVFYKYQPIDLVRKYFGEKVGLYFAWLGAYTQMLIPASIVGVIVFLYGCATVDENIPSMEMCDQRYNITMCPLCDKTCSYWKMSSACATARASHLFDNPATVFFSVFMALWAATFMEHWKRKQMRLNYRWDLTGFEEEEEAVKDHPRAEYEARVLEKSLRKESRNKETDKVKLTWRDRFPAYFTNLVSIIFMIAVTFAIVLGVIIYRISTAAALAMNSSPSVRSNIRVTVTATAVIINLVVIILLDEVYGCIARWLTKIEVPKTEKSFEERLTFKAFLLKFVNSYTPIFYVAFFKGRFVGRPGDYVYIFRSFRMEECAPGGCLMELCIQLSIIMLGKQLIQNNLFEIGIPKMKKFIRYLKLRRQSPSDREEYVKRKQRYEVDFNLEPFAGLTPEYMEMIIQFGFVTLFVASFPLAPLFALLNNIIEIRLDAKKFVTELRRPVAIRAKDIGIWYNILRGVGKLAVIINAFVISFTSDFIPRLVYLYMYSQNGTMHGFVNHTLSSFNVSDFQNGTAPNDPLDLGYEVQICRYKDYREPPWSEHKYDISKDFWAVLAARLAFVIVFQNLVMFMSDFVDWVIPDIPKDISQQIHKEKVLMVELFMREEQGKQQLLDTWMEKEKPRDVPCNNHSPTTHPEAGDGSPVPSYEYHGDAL
# TMEM16A act = activates or potentiates the mouse TMEM16A chloride channel; actives 0.3% (n = 340,000); B-score at 10 µM; HEK293 TMEM16A/YFP-H148Q/I152L, iodide quench fluorescence; active compounds read low;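 active = fluorescence-ratio B-score plate-corrected deviation score at least 3 library SD below zero, with starting fluorescence score within 5 deviations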;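 note: channel opened by trigger with iodide after compound preincubation; score built on the fluorescence ratio of max minus min over baseline; more negative score means more quench and so TMEM16A activation or potentiation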
# KCNK9 inh = inhibitors of human KCNK9 two-pore domain potassium channel. Q9NPC2. HEK293 KCNK9, FluxOR thallium flux fluorescence; active compounds read low. B-score at 10 µM. actives 1.2% (n = 310,000);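 active = ratio B-score over 3 SD below the library mean, with starting fluorescence within 5 SD of its mean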;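 note: negative B-score means less thallium flux so channel inhibition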
# KCNK9 block conf = confirmation of human KCNK9 potassium channel inhibitors. shares compounds with KCNK9 inh. HEK293 KCNK9 cells, FluxOR thallium flux fluorescence. inhibition, % at 10 µM. actives 43% (n = 4,900);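 active = thallium signal inhibited by more than 5 SD of the compound-free buffer control wells, on both duplicate plates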
# Kir21 sel = selectivity of KCNK9 modulators against mouse Kir2.1; shares compounds with KCNK9 inh; Kir2.1 cells, FluxOR thallium flux fluorescence; inhibition, % at 10 µM; actives 4% (n = 4,900);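 active = thallium signal drop more than 5 SD beyond the mean of the no-compound control wells, seen in both duplicate plates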;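 note: signal is fluorescence rise after thallium addition divided by baseline fluorescence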
# HEK293 Tl ctr = second check of KCNK9 modulator effects in non-induced HEK293 cells; shares compounds with KCNK9 inh; FluxOR thallium flux; inhibition, % at 10 µM; actives 40% (n = 4,900);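 active = thallium signal drop beyond 5 SD of the untreated control mean, on both duplicate plates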
# Numbers stand for hits; i = inactive; nt = no result given. Only some compounds are listed: those with a hit (about 3.5% of all), similar ones and a draw of the others.
SMILES,KCNK3 block,Kir21 inh,TMEM16A inh,TMEM16A act,KCNK9 inh,KCNK9 block conf,Kir21 sel,HEK293 Tl ctr
CCCCC(=O)Nc1ccccc1C(=O)OCC(=O)c1ccc2c(c1)OCCO2,i,i,i,i,-19,78%,i,43%
O=C(Nc1cccc(-c2cn3ccsc3n2)c1)c1ccccc1,i,i,i,i,-9.7,33%,i,i
Cc1noc(C)c1S(=O)(=O)N1CCCC1C(=O)O (configuration not stated),i,i,i,i,i,nt,nt,nt
CCn1c(SCCOc2ccc(Cl)cc2)nnc1-c1cccs1,i,-5.8,i,i,i,i,i,i
COc1ccc(CN2CCCC(C(=O)c3cccc(OC(C)C)c3)C2)cc1Cn1cccn1 (configuration not stated),i,i,i,i,i,i,i,i
O=C(N/N=C/c1cccs1)c1cccc(NC(=O)c2ccccc2Cl)c1,i,i,i,i,-9.4,i,i,i
Cc1cccc(NC(=O)C(=O)NNC(=O)c2ccc(C(C)(C)C)cc2)c1,i,i,i,i,i,nt,nt,nt
NS(=O)(=O)c1ccc(NC(=S)NNC(=O)c2ccc(Br)o2)cc1,i,i,i,i,i,nt,nt,nt
COc1ccc(C(=O)OC2CCN(c3ncc(C(F)(F)F)cc3Cl)CC2)cc1,i,i,i,i,i,i,i,i
CCn1c(O)c(N=Nc2ccc3ccccc3n2)c2ccccc21,i,i,i,i,i,nt,nt,nt
CC1Sc2ccc(S(=O)(=O)NCCc3ccc(Cl)cc3)cc2NC1=O (configuration not stated),i,i,i,i,i,nt,nt,nt
Cc1cc(C)nc(SCC(=O)N/N=C/c2cc(C)n(-c3ccccc3C)c2C)n1,i,i,i,i,i,nt,nt,nt
CC1(C)OC(=O)C(=CNC(Cc2c[nH]c3ccccc23)C(=O)O)C(=O)O1 (configuration not stated),i,i,i,i,i,nt,nt,nt
C=CCSc1nc2sc3c(c2c(=O)n1CC=C)CCc1ccccc1-3,i,i,i,i,i,nt,nt,nt
Cc1ccc(SCC(=O)NC(=O)Nc2ccc3c(c2)OCCO3)cc1C,i,i,i,i,i,nt,nt,nt
CC(=O)OCC1OC(n2cc(F)c(=O)[nH]c2=O)C(OC(C)=O)C1OC(C)=O (configuration not stated),i,i,i,i,i,nt,nt,nt
Cc1ccc(C)c(N2CCN(CC3CC=CCC3)CC2)c1 (configuration not stated),i,i,i,i,i,i,i,i
COc1ccc(COC(=O)Nc2cc3c(C(F)(F)F)nn(C)c3s2)cc1,i,i,i,i,i,i,i,i
CCOC(=O)CNc1ncc(C(F)(F)F)cc1Cl,i,i,i,i,i,nt,nt,nt
COc1ccccc1N1CCN(c2nc(C)nc3c2oc2ccccc23)CC1,-9,i,i,i,-14,i,i,32%
CC(C)OC(=O)/C(=C\c1cccc2ccccc12)NC(=O)c1ccccc1,i,i,i,i,i,nt,nt,nt
CC(O)CNc1nc2ccccc2n1CC(=O)NC12CC3CC(CC(C3)C1)C2 (configuration not stated),i,i,i,i,i,nt,nt,nt
O=C(O)c1cccc(NC(=S)NC(NC(=O)c2cccc([N+](=O)[O-])c2)C(Cl)(Cl)Cl)c1 (configuration not stated),i,i,i,i,i,nt,nt,nt
O=C(O)CC1(CC(=O)Nc2ccc(F)c(Cl)c2)CCCCC1,i,i,i,i,i,nt,nt,nt
O=C(N/N=C/c1ccccn1)c1cccc(NC(=O)c2ccccc2Cl)c1,i,i,i,i,i,nt,nt,nt

# Compound activity from PubChem.
